The list is not random: actives were taken first. Their share in the collection is about 19%.
HepG2 tox – counter-screen for TGF-b inhibitors: cytotoxicity in HepG2 cells; HepG2 CAGA-GFP viability, ATP luminescence, 18 h; Potency, µM (doses to about 46.1 µM), inactives show at the top dose activity change, negative = cytotoxicity, hits mostly cytotoxic; 0.76% of 410,000 active; AID 588856; also: potency is read from the fitted curve at half-maximal effect
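HepG2 CAGA-GFP cells (1000/well, DMEM with 1% FBS) received compound, then TGF-beta at 500 pg/mL final, and were incubated 18 hours at 37 degrees C. Viability was read by CellTiter-Glo luminescence. Media-only wells were set as complete cell-killing and DMSO as no toxicity.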
TDP1 block – TDP1 (human) enzyme inhibition. recombinant TDP1, AlphaScreen DNA substrate cleavage. Potency, µM (top dose mostly 130 µM), without a hit: top-dose activity change, negative = inhibition, hits mostly inhibitors. 0.28% of 350,000 active. AID 485290; also: potency is read from the fitted curve at half-maximal effect; % is scaled to controls: 0 for no effect and ±100 for the full control effect; nearly all actives have a fitted effect of over 40% in size
Target sequence (Q9NUW8 whole entry, looked up): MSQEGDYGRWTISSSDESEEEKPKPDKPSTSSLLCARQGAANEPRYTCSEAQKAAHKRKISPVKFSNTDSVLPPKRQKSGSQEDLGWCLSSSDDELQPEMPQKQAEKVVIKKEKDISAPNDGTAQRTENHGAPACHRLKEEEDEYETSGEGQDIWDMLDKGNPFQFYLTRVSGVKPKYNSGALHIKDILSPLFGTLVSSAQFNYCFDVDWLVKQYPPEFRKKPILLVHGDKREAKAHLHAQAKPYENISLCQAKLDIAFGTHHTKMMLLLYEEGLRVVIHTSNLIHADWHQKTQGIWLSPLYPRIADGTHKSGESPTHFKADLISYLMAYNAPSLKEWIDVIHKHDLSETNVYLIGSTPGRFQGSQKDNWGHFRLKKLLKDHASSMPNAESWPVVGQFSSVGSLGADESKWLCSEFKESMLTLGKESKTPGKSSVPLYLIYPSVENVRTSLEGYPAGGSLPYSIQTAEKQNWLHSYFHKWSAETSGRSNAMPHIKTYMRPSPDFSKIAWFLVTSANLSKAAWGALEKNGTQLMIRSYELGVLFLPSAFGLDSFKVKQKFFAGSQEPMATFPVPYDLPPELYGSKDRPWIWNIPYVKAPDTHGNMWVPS
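Compounds were preincubated with Tdp1 (1 nM final) for 15 min at room temperature before substrate (15 nM final) started a 5 min reaction; beads (10 ug/ml final) were then added for 10 min before AlphaScreen detection.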
IL1B secr inh – inflammasome signaling inhibition, IL-1 beta readout; THP-1 LPS/ATP IL-1B secretion, AlphaLISA, 16 h; stronger effect = lower value; activity change, % at 57.5 µM; 4.7% of 360,000 active; in the data active = activity change below about -50%; inconclusive = mostly about -30% to -49%; also: % is scaled to controls: 0 for no effect and ±100 for the full control effect
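Secreted IL-1B measured by AlphaLISA bead assay after 16 h compound exposure of THP-1 cells; compounds (final up to 57.5 uM) added 1 h before LPS (250 ng/mL) and ATP (1.25 mM) stimulation; lower signal means less secretion.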
TDP1 cell CPT – growth inhibition of DT40 Tdp1-/-;hTDP1 cells with camptothecin (screen for TDP1 inhibitors); chicken DT40 Tdp1-/-;hTDP1 cells + 20 nM CPT, ATP luminescence, 48 h; Potency, µM (series often up to 46.2 µM), inactives show top-dose activity change, negative = growth inhibition, usual class: inhibitors; 12% of 420,000 active; also: potency is read from the fitted curve at half-maximal effect; % is scaled to controls: 0 for no effect and ±100 for the full control effect; nearly all actives have a fitted effect of over 55% in size
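Chicken DT40 Tdp1-/- cells complemented with human TDP1, 400 cells/well, exposed to compounds plus 20 nM camptothecin for at least 48 h at 37 C; viability read as ATP content by CellTiter-Glo luminescence.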
TGFb inhibitor – blocks TGF-b signaling | HepG2 CAGA-GFP TGF-b/SMAD3 reporter, GFP fluorescence, 18 h; TGF-beta stimulated, 500 pg/mL final | Potency, µM (doses to about 46.1 µM), inactives show top-dose activity, negative = inhibition, most hits filed as inhibitors | 1.2% of 410,000 active; also: potency is read from the fitted curve at half-maximal effect; % is scaled to controls: 0 for no effect and ±100 for the full control effect; nearly all actives have a fitted effect of over 65% in size
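Using HEPG2 CAGA-GFP reporter cells at 1000 cells/well, we pinned test compounds, stimulated with recombinant TGF-beta (500 pg/mL final) and measured total well GFP after 18 h.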
TDP1 cell noCPT – qHTS for Inhibitors of human tyrosyl-DNA phosphodiesterase 1 (TDP1): qHTS in cells in absence of CPT; DT40 Tdp1-/- hTDP1 cells, no CPT, ATP luminescence, 48 h; Potency, µM (top dose mostly 46.2 µM), for the others: at the top dose activity change, negative = growth inhibition, most hits filed as inhibitors; 15% of 420,000 active; also: potency is read from the fitted curve at half-maximal effect; % is scaled to controls: 0 for no effect and ±100 for the full control effect; nearly all actives have a fitted effect of over 55% in size
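A cellular qHTS used chicken DT40 cells lacking endogenous Tdp1 but carrying stably transfected human TDP1. Compounds were applied without camptothecin, and cell growth kinetics were judged by ATP-dependent luminescence after ≥48 hr.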
* hit, by the source's call; i = inactive; ? = inconclusive; nt = not tested or not shown; [ ] = dose if it differs, or a comment. Unless noted, calls follow the shape of the dose curve; as a rule, active = well fitted curve in the direction sought with a large enough effect; inconclusive = small, poorly fitted or top-dose-only effect, or another doubt; inactive = no such curve, though single readings can be large; an effect the other way counts as inactive or inconclusive.

SMILES | HepG2 tox | TDP1 block | IL1B secr inh | TDP1 cell CPT | TGFb inhibitor | TDP1 cell noCPT
CCCCCCn1ccc(=N)cc1 | -18.0% | 5.2% | -12.0 | 0.206µM* | -7.5% | 0.206µM*
O=C(Nc1ccccc1C(=O)OCc1cc(=O)n2ccsc2n1)c1ccc(Cl)cc1 | -27.5% | 3.8% | nt | -12.7% | -19.6% | -7.2%
CCCCN1CC(O)=C(c2nc(-c3ccc(Cl)cc3)cs2)C1=N | 8.8% | 2.2% | 19.1 | -12.8% | -15.8% | -16.6%
CC(C)(C)OC(=O)N1C=CCC1CN1C(=O)COCC1=O (centres undefined) | -4.3% | 2.6% | nt | nt | -4.8% | nt
Cc1ccc(S(=O)(=O)Nc2ccc(SC(F)F)cc2)c(C)c1 | -72.1% | 5.5% | ? | ? | 12.6µM* | ?
Cc1nnc(SCCn2c(N3CCN(C)CC3)nc3c2c(=O)n(C)c(=O)n3C)s1 | -12.2% | 4.2% | -15.9 | -16.6% | -6.1% | -4.9%
CCn1c(CNC(=O)c2cccc(C)c2)nnc1SCC(=O)N1CCOCC1 | 34.5% | -0.1% | i | 7.2% | 4.3% | -4.8%
O=c1cc(-c2cccc(F)c2)[nH]c2ccc(Cl)cc12 | nt | -1.0%[234 µM] | nt | nt | nt | nt
COc1ccc(NC(=O)c2oc3ccccc3c2NC(=O)Cc2cccs2)c(OC)c1 | -20.7% | 3.8% | nt | ? | 0.2% | ?
Cc1ccc(CNC(=O)CCC2CCCN(C(=O)CCC(F)(F)F)C2)o1 (centres undefined) | 0.1% | 2.4% | 12.5 | 20.9% | 0.9% | 1.5%
COc1cc(/C=N/NC(=O)c2nc(-c3ccccc3)n(-c3ccccc3)n2)ccc1O | -13.5% | 1.8% | -3.1 | 5.5% | ? | -22.8%
CCCOC(=O)c1c(NC(=O)C(C)Sc2nc(-c3ccccc3)cc(C(F)(F)F)n2)sc(C(=O)N(C)C)c1C (centres undefined) | -15.9% | -2.1% | nt | ? | ? | 14.6µM*
Cc1cc(NC(=O)CSc2nnc(-c3cccc(Cl)c3)o2)no1 | -22.4% | 1.1% | 0.0 | ? | -17.3% | 16.4µM*
CCc1cc(=O)oc2c(C)c(OCC(=O)N3CCCc4ccccc43)ccc12 | -54.4% | 7.8% | -19.9 | 18.4µM* | ? | ?
COc1ccccc1NS(=O)(=O)c1ccc(C)c(C(=O)NCC(c2cccs2)N2CCOCC2)c1 (centres undefined) | -16.6% | nt | 0.0 | ? | -3.3% | ?
Cc1ccc2cc(CN(Cc3ccco3)C(=S)NCC3CCCO3)c(=O)[nH]c2c1C (centres undefined) | 1.5% | 9.1% | -25.5 | 18.4µM* | -1.9% | 25.9µM*
CCc1ccc2ncc3c(-c4ccc(C)cc4)nn(CC(=O)Nc4ccc(C)cc4)c3c2c1 | 6.9% | 5.8% | nt | -15.0% | 43.5% | 1.2%
Cc1ccc(OCCC(=O)OCC(=O)Nc2ccc3c(c2)OCO3)cc1 | -5.9% | -3.0% | 15.8 | 2.1% | 4.3% | -13.0%
CCc1ccc(C(=O)C[n+]2cccc3cc(OC)ccc32)cc1 | -33.7% | nt | ? | 2.91µM* | ? | 3.26µM*
O=C(Cc1ccc[nH]c1=O)c1ccc(F)cc1 | 2.1% | nt | nt | -1.3% | 2.4% | -8.8%
CCn1c2ccccc2c2nnc(SC3CCOC3=O)nc21 (centres undefined) | nt | nt | nt | -17.0% | nt | -9.6%
Cc1cccc(NC(=O)CSc2nnc(N)s2)c1 | 5.0% | 1.3%[12.3 µM] | nt | 7.4% | 1.6% | -16.2%
CO[C@H]1COC(=O)C/C=C\[C@H](C)[C@H](OC)COC(=O)[C@@H](C)NC(=O)C/C=C\[C@@H]1C | nt | 7.9%[21 µM] | nt | nt | nt | nt
O=C(Nc1ccccc1C(=O)OCc1cc(=O)n2nc(C3CC3)sc2n1)c1cccc(Cl)c1 | 3.8% | -1.2% | nt | -9.9% | 0.0% | -12.4%
Cc1cccc(N2CCN(Cc3cn(C)nc3-c3ccccc3F)CC2)n1 | -23.9% | 3.0% | 0.0 | 1.84µM* | ? | 2.59µM*
SMILES | HepG2 tox | TDP1 block | IL1B secr inh | TDP1 cell CPT | TGFb inhibitor | TDP1 cell noCPT
O=C1c2ccccc2C(c2nnnn2-c2ccc3c(c2)OCCO3)N1CCc1c[nH]c2ccccc12 (centres undefined) | nt | nt | 26.8 | 18.4µM* | nt | 14.6µM*
CCc1ccccc1NC(=O)Cn1cc(C(=O)c2ccc(Cl)cc2)c(=O)c2ccc(C)nc21 | -17.2% | -4.2% | nt | 1.0% | -8.6% | 5.0%
CCC(=O)N1c2ccc(S(=O)(=O)N3CCN(c4ccccc4)CC3)cc2CC1C (centres undefined) | -18.1% | 2.3% | nt | ? | ? | ?
COc1ccc(N2CCN(c3oc(-c4ccc(COc5cccc(C)c5)o4)nc3C#N)CC2)cc1 | -6.0% | 0.5% | nt | ? | -16.6% | ?
CCOC(=O)N1CCN(C(=O)c2c[nH]c3ccc(S(=O)(=O)N(C)c4cccc(C)c4)cc3c2=O)CC1 | 0.7% | -0.1% | 24.5 | -13.6% | 8.2% | 13.9%
COCCCNC(=O)COc1cc2c(c3oc(=O)c(C)c(C)c13)CCC(C)(C)O2 | -19.2% | nt | -6.7 | ? | 0.0% | 2.06µM*
CC(Sc1nc(-c2ccccc2)cc(C(F)(F)F)n1)C(=O)NCCN1CCOCC1 (centres undefined) | -9.4% | 4.1% | -16.1 | 1.8% | -0.2% | -13.8%
COc1cc(C)c(Br)cc1S(=O)(=O)NCc1ccncc1 | -27.5% | 2.6% | 21.9 | 10.3µM* | -20.7% | 9.2µM*
COC(=O)CN1C(=O)CSc2ccc(S(=O)(=O)N3CCOCC3)cc21 | 3.3% | 2.8% | nt | 24.2% | 1.1% | -4.9%
O=c1ccc2ccc(OS(=O)(=O)O)cc2o1 | nt | 3.6% | nt | nt | nt | nt
COc1ccc(C2CC(=O)c3c(O)cc(O)cc3O2)cc1O (centres undefined) | -3.1% | -0.6%[56.1 µM] | -6.8 | -6.3% | -3.0% | ?
CCc1cccc(C)c1NC(=O)CCn1nc(C)c2c(C)n(-c3ccccc3)nc2c1=O | -0.1% | 0.0% | nt | -20.6% | 4.7% | -24.9%
NS(=O)(=O)c1ccc(NC(=O)Nc2ccc(C(F)(F)F)cc2)cc1 | -38.0% | 0.0% | -57.9* | ? | 25.7% | 18.4µM*
COc1ccc(N2CCN(S(=O)(=O)c3ccc4c(c3)CC(C)N4C(=O)C3CC3)CC2)cc1 (centres undefined) | -6.1% | 0.6% | 33.6 | -3.5% | -2.0% | -1.3%
Cc1cc(C)c2c(n1)NCCC2 | -4.6% | nt | nt | -2.8% | ? | -0.7%
COc1cccc(C2CNC3(CCCC(C)C3)c3[nH]c4ccccc4c32)c1OC (centres undefined) | -49.2% | nt | ? | ? | ? | 23.1µM*
